Measurements taken from the supplement of paper PMC10105736.
Values without a mark were called inactive.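 Rule for the calls: active = MAPPIT score above the 99th percentile of random reference set scores in the same batch; inactive = at or below it.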

Tests used:
Assay in all cases: MAPPIT interaction score (arbitrary units); higher = stronger binary interaction signal, active = hit call of the paper
[1] = target: RpS5a; conditions: MAPPIT configuration: N-N; pair source set: Curagen_high_conf
[2] = target: RpS21; conditions: MAPPIT configuration: N-N; pair source set: DPIM
[3] = target: RpS3; conditions: MAPPIT configuration: N-N; pair source set: Curagen_low_conf
[4] = target: msl-3; conditions: MAPPIT configuration: N-N; pair source set: DPIM
[5] = target: Rpt2; conditions: MAPPIT configuration: N-N; pair source set: screen_1
[6] = target: Rpn6; conditions: pair source set: Lit-BM-16
[7] = target: Rtnl1; conditions: MAPPIT configuration: N-N; pair source set: screen_2
[8] = target: RpS29; conditions: pair source set: RRS
[9] = substrate: SNCF; conditions: MAPPIT configuration: N-N; pair source set: DPIM
[10] = target: Sce; conditions: MAPPIT configuration: N-C; pair source set: Lit-BM-16
[11] = target: ScpX; conditions: MAPPIT configuration: N-N; pair source set: Curagen_high_conf
[12] = target: Sarm; conditions: MAPPIT configuration: N-N; pair source set: Curagen_low_conf
[13] = target: Sas10; conditions: MAPPIT configuration: N-N; pair source set: Finley_Y2H
[14] = target: grau; conditions: MAPPIT configuration: N-N; pair source set: Lit-BM-16
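Note: HEK293T cells with Epo stimulation, STAT-responsive firefly luciferase reporter, fold induction versus unstimulated cells divided by the larger fold induction of two negative controls lacking either bait or prey.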

B1: Vm32E (protein)
chain: MQIVALTLVAFVAIAGASCPYAAPAPAYSAPAASSGYPAPPCPTNYLFSCQPNLAPAPCAQEAPAYGSAGAYTEQVPHYVGSPNREQLQQFHQRIGMAALMEELRGLGQGIQGQQY
B1 was tested, and the MAPPIT interaction score [1] was 0.177.

B2: l(2)gl (protein)
chain: MLKFIRGKGQQPSADRHRLQKDLFAYRKTAQHGFPHKPSALAYDPVLKLMAIGTQTGALKVFGQPGVELYGQHTLLNNSASELNVQLLEWVYGTGRILSLTAANQLILWEPVGATLLPIKTLPFDGKLKKVSSLCCSLSKDLLWIGTEGGNIYQLDLHTFTIKEPVIYHDVVLEQVPPAYKLNPGAIESIRQLPNSPSKLLVAYNRGLCVLWDFESASVQRAYIAPGHGQSVGLTVNFEGSEFTWYHADGSYATWSIDNPEPPSNVNYVPYGPDPCKSINRLYKGKRRSNDVIVFSGGMPRSAYGDHNCVSVHASDGHKVCLDFTSKVIDFFVTFENNRDVAEVLVVLLEEELCAYDLTDPNICAIKAPYLHSVHASAVTCNYLASEVVQSVYESILRAGDEQDIDYSNISWPITGGTLPDNLEESVEEDATKLYEILLTGHEDGSVKFWDCTGVLLKPIYNFKTSSIFGSESDFRDDAAADMSAEQVDEGEPPFRKSGLFDPYSDDPRLAVKKIAFCPKTGQLIVGGTAGQIVIADFIDLPEKVSLKYISMNLVSDRDGFVWKGHDQLNVRSNLLDGEAIPTTERGVNISGVLQVLPPASITCMALEASWGLVSGGTAHGLVLFDFKNFVPVFHRCTLNPNDLTGAGEQLSRRKSFKKSLRESFRKLRKGRSTRTNQSNQVPTTLEARPVERQIEARCADDGLGSMVRCLLFAKTYVTNVNITSPTLWSATNASTVSVFLLHLPPAQTAATAVPSASGNAPPHMPRRISAQLAKEIQLKHRAPVVGISIFDQAGSPVDQLNAGENGSPPHRVLIASEEQFKVFSLPQLKPINKYKLTANEGARIRRIHFGSFSCRISPETLQSMHGCSPTKSTRSHGDGEADPNISGSLAVSRGDVYNETALICLTNMGDIMVLSVPELKRQLNAAAVRREDINGVSSLCFTNSGEALYMMSSSELQRIALATSRVVQPTGVVPVEPLENEESVLEENDAENNKETYACDEVVNTYEIKNPSGISICTRPAEENVGRNSVQQVNGVNISNSPNQANETISSSIGDITVDSVRDHLNMTTTTLCSINTEETIGRLSVLSTQTNKASTTVNMSEIPNINISNLEDLESKRNTTETSTSSVVIKSIITNISHEKTNGDNKIGTPKTAPEESQF
With B2 the MAPPIT interaction score [2] was 0.14.

B3: mts (protein)
chain: MEDKATTKDLDQWIEQLNECNQLTETQVRTLCDKAKEILSKESNVQEVKCPVTVCGDVHGQFHDLMELFRIGGKSPDTNYLFMGDYVDRGYYSVETVTLLVALKVRYRERITILRGNHESRQITQVYGFYDECLRKYGNANVWKYFTDLFDYLPLTALVDGQIFCLHGGLSPSIDSLDHIRALDRLQEVPHEGPMCDLLWSDPDDRGGWGISPRGAGYTFGQDISETFNNTNGLTLVSRAHQLVMEGYNWCHDRNVVTIFSAPNYCYRCGNQAALMELDDSLKFSFLQFDPAPRRGEPHVTRRTPDYFL
With B3 the MAPPIT interaction score [3] was 0.284 and the MAPPIT interaction score [4] was 1.55.

B4: CG12096 (protein)
chain: MEMEDNWWVTKLKALESKPQRLDALTAMNSAIAKEAALPRQIIERLLTTDQLYDCANPAADSHVPKDQAVDVTLELLCHCLDQLAMDTADEQLSSLLRRGLTHSNPALRAQVLASLFKKLLRQLTVGQVLTLPNNELIFLILDELKQPDTQSTSLAINILSIVLPQRISNADVQAKLVQLLKQNEIVRCRAYELAVVLAKKSATLLSDVTFILDAALSELDNDDVLLQASVMELLVPLAEQNHGLSYMERRRVLDIISYRVQRVEEHPLDALLVPSIMKFFGKISVYQPLKIIGGYPHMLACLFMQLQSEDESILPTAMDTLANLATTPQGKILLNMHFSGAMEKSFKKYGSHTKKLSAHIKKRLLNSLDVIYDFKTPPATEIINIGKNWYECFAGGAHANIIMDLINTPFPDLQMAALSFLKTICKYNWGIVALKNTGGAVEFLLSRQKDLHRDIKYMKWQIMEILSASAEFSPTETIRFTAYVNEGPYHVQADLDVATEPQGNA
For B4, the MAPPIT interaction score [5] was 5.01 (active).

B5: alien (protein)
chain: MSDNDDDFMCDDDEDYGLEYSEDSNSEPDVDLENQYYNSKALKEEEPKAALASFQKVLDLENGEKGEWGFKALKQMIKINFRLCNYDEMMVRYKQLLTYIKSAVTRNHSEKSINSILDYISTSKNMALLQNFYETTLDALRDAKNDRLWFKTNTKLGKLYFDRSDFTKLQKILKQLHQSCQTDDGEDDLKKGTQLLEIYALEIQMYTVQKNNKKLKALYEQSLHIKSAIPHPLIMGVIRECGGKMHLREGEFEKAHTDFFEAFKNYDESGSPRRTTCLKYLVLANMLMKSGINPFDSQEAKPYKNDPEILAMTNLVNSYQNNDINEFETILRQHRSNIMADQFIREHIEDLLRNIRTQVLIKLIRPYKNIAIPFIANALNIEPAEVESLLVSCILDDTIKGRIDQVNQVLQLDKINSSASRYNALEKWSNQIQSLQFAVVQKMA
For B5, the MAPPIT interaction score ([6]; MAPPIT configuration: N-C) was 4.99 (active) and the MAPPIT interaction score ([6]; MAPPIT configuration: N-N) was 0.207.

B6: rush (protein)
chain: MVDRLVNSEANTRRIASVENCFGSSGVPLAMQGRVLVGEGVLTKMCRKRPKSRQFFLFNDILVYGNIVIGKKKYNKQHIMPLEEVSLESIADNQTYRNGWYIRTTTKSFVVFAATSTEKQEWMAHINKCVEDLLRKSGKKPVENHAAVWVPDTDASVCMHCKKTQFTFIQRRHHCRNCGAVVCAGCSAKKFLLPQQSTKALRVCDACYERLKHVPSSLGSGEDSAAATGAASGNKLNTTAGDSSNDEDSDEETASPGGESHDEPRFYGDNSVLSAVEDSSTITSPSSATTGSLEAPQVTPSVQSSPAAVATTGSHC
Work on B6 yielded an MAPPIT interaction score [7] of -0.205.

B7: Cog8 (protein)
chain: MDFPDKMDLENERVLKLIFPDGVPDNLRGNPELDNYLAKLGTCKVEQLKKEQTRLAEEARTILEQTQDLAISNYRTFITTAENSRSIFSEFLRSEQQLDTLVSKLPDLSVQCERFLQDSAELNEQRRLNSITLQKNAQLLEVLELPQLMERCIREGRYEEALELAAYATRLGQHQGHIPVVTSIVRSVEALWHNMLVQLVAQLRTDLQLPKCLQIVGYLRRMQAFGDNELRLKFLQARDAWLTSCLEAIPTADAQQHLSKTIEITRINLFNIITQYRAIFPEDEGTLKTQSSLRPLQGVSCNGDRLFQAWLHNKISDFLQTLERDLQLGVGSVETVLGQCMYFGLSFSRVGADFRALMAPIFVGVIRRRFESSVEQVDEQFERELERFTLINKVALHSHARKQVDPEQESYAPPEALLDFYPLAALCNGYLSALNELRLCAPLALATDVTRCLQHSLQQAAQRVLAFYRQEQQAFAGSEREAFVRLCSCLAYDLVPYIQRCIHGVFPPQSLTVHLGISLLQLEQQQLTYLQQTRILEPLKHLLPTKALVQPQDKVMEAKPSAGVPVTAEG
Binder B7 has an MAPPIT interaction score ([8]; MAPPIT configuration: N-C) of 0.627 and an MAPPIT interaction score ([8]; MAPPIT configuration: N-N) of -0.265.

B8: SmD2 (protein)
chain: MALVKPKSELTPEELARQEEEEFNTGPLSVLTQSVKNNTQVLINCRNNKKLLGRVKAFDRHCNMVLENVKEMWTELPRTGKGKKKVKPVNKDRFISKMFLRGDSVILVLRNPLATAAGK
Binder B8 has an MAPPIT interaction score [9] of 0.49.

B9: ord (protein)
chain: MYGETTLNKNHVIKFIKLKINNCLGCDEVEINFSKADNVHIIIYSLVTDMAKDLPAVTPVAQAILLLCSLTYPDSDSLETIPQLKIGKGSVSMSFKVYPVNKEEETEPESESDLDEGPSTSKQALERMVQRAERKAKEASTRNVHSKGIYVNVERRFDMYFALDTVSYYINGGKRQSCPLPEFHAKFFVRPQHSINLLRQLHEKCSGNWLKVIQSDGDGDAFKKFKDPDSPFETFVKLFESNPIKPNDMMGKLAKTCLHVNEAVRLTEREFILEVFNQVRHIFEYITAQEYTVWFLVPCLGDKDQLRSKTLEDFDLTKVRTSIRRAGDTSNIWWDHTDHNIKDILLVAFQLDLATHVNQSVLVISHLETLAEFSTMQYVTAFFMNDFYAKKNTEPKWICHRYLERIIDVALFLGVIVIIEYPSAFTLLQEGRHLIKCFQKENADSSRTSQWEIFEDVVKENESDLEFLKEAVGKVQQNV
In the case of B9, the MAPPIT interaction score [10] is reported as 2.19.

B10: CG32486 (protein)
chain: MSVESSSSAVQQPPSSSNLPLLGDNQAVATTSSASSASSSSTSSSSSSVGGGNVVGVPLDTQGSGEPPAKKQLLDGGGGGATSSSGSSLLSSAAAASGMHEKLAHRISNALCCAVCLDLPKTAMYQCQMGHLMCAACFTHLLADGRLRDQIATCPNCRVEISKSTASRNLAVEKAASELPSECQFCNKEFPYKSLERHEQHECQERPTKCKYHRIGCQWRGPYHETNEHERNCLHPQKSGYEVMAALEAHDDRIKEEKKMFNTLIDLLSYEKIIFNDLQMKPYRTDEYVHKLFYETARFSAFNQQWVVKARINNSQRDPHQSNERTITYQLILKTKTSTPMSIHFFALKGPFSDMKVSTQIYKHEFTETSTESEYYVLPLPDGVGGSGSSECNRMLANKGINFRLLMFLLNK
B10 was tested, and the MAPPIT interaction score [11] was 4.53 (active).

B11: mRpL24 (protein)
chain: MRLTQYLASKLKNFSNLPKEYIERSKKQVYWQTPKEINYLPRTVERKRFRYTTNRSWTGQFRQQNMPGTVRRKVLVEPIEDWSFFRGDRIEVLVGKDKGKQGIVTQVIPERNWVIVEGLNWHYRKVGGEKEFPGIIIKSEAPLHVTKDIRLVDPSDLQGTDFEWRFTEEGEKVRVSLRSGRIIPIPETNNQTHDYKTPNAYIEREKDTPGAVVGEITFQPKLSTFEMDIMEEMGIKEERTPVKSYWY
B11 was tested, and the MAPPIT interaction score [12] was 0.785.

B12: CG7137 (protein)
chain: MKPFEVPPWEEGADIIEFEPVNPSGNGVAAKKKPKKKKPKKKKAAVPNENLNVNKAAEKFTYRQGRGPLAPPQDSSDDDYEDVEDGIRAMHKVKSGRIEKQRPPTQATKGGKKELKLKPELAQAALEAMEATSSTTPAANSLASKLQSELLGGRFRYINEQLYSTTSRKAEALFRKDSSAFEAYHAGYRQQVEKWPINPLNRIIKTIKKIPKTAIIGDFGCGEGKLAQSVPNKVYSMDLVAARSDIIACNITDTPLQARTLDVAVYCLSLMGTDLNEFFLEANRVLKLHGTVYIAEIQSRFQDVREFVRCLNACGFDLNKKDVAVNYFYFFQFKKMRHVPKNTKMKAFSLKPCLYRKR
Binder B12 has an MAPPIT interaction score [13] of 0.356 and an MAPPIT interaction score [14] of 0.26.
